# Assay outcomes deposited in PubChem by several laboratories.
# Shown are actives, neighbours in structure and some others; about 1.2% of the full set was active somewhere.
# Rv3671c protease = inhibitors of M. tuberculosis serine protease Rv3671c | P9WHR9 | actives 0.048% (n = 320,000) | AID 2606 | inhibition, % at 5.96 µM; in the data active means inhibition above about 38%;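 further: extracellular domain of Rv3671c used as enzyme; 0% = enzyme with DMSO and 100% = no enzyme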
# Target sequence (P9WHR9 whole entry, looked up, the tested form may be a part): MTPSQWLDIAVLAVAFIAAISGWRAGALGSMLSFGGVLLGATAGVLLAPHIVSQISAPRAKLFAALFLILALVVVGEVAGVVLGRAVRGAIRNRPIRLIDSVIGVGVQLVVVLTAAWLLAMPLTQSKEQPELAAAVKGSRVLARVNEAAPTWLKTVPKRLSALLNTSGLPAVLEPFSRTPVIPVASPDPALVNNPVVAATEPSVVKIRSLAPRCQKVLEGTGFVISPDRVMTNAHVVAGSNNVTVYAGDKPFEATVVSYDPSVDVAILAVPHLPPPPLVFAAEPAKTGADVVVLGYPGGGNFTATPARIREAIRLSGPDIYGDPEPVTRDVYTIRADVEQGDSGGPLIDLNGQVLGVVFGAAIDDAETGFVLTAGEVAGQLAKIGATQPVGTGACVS
# FadD28 binding = M. tuberculosis FadD28 bisubstrate binding inhibition; inhibition, % at 12.5 µM; AID 588549; FadD28 bisubstrate probe binding, fluorescence polarization; actives 0.22% (n = 360,000); in the data active means inhibition above about 8.5%, passing the limit was not always enough; inconclusive means no clear call, values can overlap the other calls
# PrP UTR inh = suppresses PrP 5' UTR mRNA reporter expression; cell-based PrP 5' UTR mRNA reporter, plate reader; actives 0.35% (n = 340,000); inhibition, % (concentration not given with the values); in the data active means inhibition above about 52%; further: 0 = median of the neutral control wells
# Mtb UGM inh = inhibitors of M. tuberculosis UDP-galactopyranose mutase; P9WIQ1; purified UGM, fluorescence polarization probe displacement; inhibition, % at 10 µM; actives 0.06% (n = 320,000); in the data active means inhibition above about 10%, passing the limit was not always enough; inconclusive means no clear call, values can overlap the other calls
# PriA SSB inh = K. pneumoniae PriA-SSBct interaction inhibition; AlphaScreen SSBct-PriA binding, biotinylated peptide; actives 0.6% (n = 430,000); inhibition, % at 33 µM; in the data active means inhibition mostly above about 37%, no sharp cut-off; inactive means mostly below about 20%;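 further: plate controls were negative control peptide for no effect and reference peptide for full effect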
# PrPC surface inh = cell surface PrPC inhibition, primary TR-FRET screen. P04156. TR-FRET read-out. inhibition, % at 13.8 µM. actives 0.43% (n = 370,000). AID 720596; in the data active means inhibition above about 24%; further: 0% = median of the test wells and 100% = reference compound wells
# PrP UTR cherry = prion 5' UTR mRNA inhibition, cherry-pick retest | inhibition, % at 2.5 µM | shares compounds with PrP UTR inh | AID 504592 | actives 48% (n = 1,100) | cell-based prion protein 5' UTR reporter, plate reader; in the data active means inhibition above about 54%; inconclusive means no clear call, values can overlap the other calls
# * marks the source's active call; other numbers are inactive results; ? = inconclusive; . = no result given.
SMILES,Rv3671c protease,FadD28 binding,PrP UTR inh,Mtb UGM inh,PriA SSB inh,PrPC surface inh,PrP UTR cherry
CCN(C(=O)c1cc2cc(OC)ccc2oc1=O)c1ccccc1,-3.5,1.7,66.9*,-1.0,-9.6,-1.3,?
CC1(C)Cc2cccc(OCc3ccc(C(=O)NCCc4c[nH]c5ccccc45)cc3)c2O1,.,.,.,.,-6.0,.,.
Cc1csc(-c2nnc(NC(=O)C3c4ccccc4Oc4ccccc43)o2)c1,.,.,.,.,0.0,.,.
C=CCNC(=O)C1CCN(C(=O)c2ccc(-c3ccccc3)cc2)CC1,-3.3,-3.8,60.0*,3.8,-7.4,-5.6,?
CCCC(=O)Nc1ccc(C(=O)NNC(=S)NC(=O)c2cccs2)cc1,0.7,-2.1,-23.0,-0.5,-9.5,-4.1,.
CN1CCN(c2nc3ccc(NC(=O)c4ccc(N(C)C)cc4)cc3s2)CC1,.,.,.,.,1.0,.,.
CCOC(=O)c1c(C)[nH]c(C(=O)OCCOc2ccccc2C)c1C,.,-1.1,81.5*,.,-6.1,-6.2,-59.9
O=C(O)c1ccc(COc2ccc(CO)cc2Cl)cc1,-4.3,-4.5,-62.2,-0.1,-10.3,0.1,.
CC(Cc1ccco1)NS(=O)(=O)c1ccccc1F (centres undefined),.,.,.,.,4.0,.,.
C[C@@H]1O[C@@H](O[C@@H]2C=C3CCC4C(CC[C@]5(C)[C@@H](c6ccc(=O)oc6)CC[C@]45O)[C@@]3(C)CC2)[C@H](O)[C@H](O)[C@H]1O (some centres undefined),-2.2,0.8,94.0*,1.3,5.7,-6.0,94.4*
CCOc1ccc(S(=O)(=O)NCC[C@H](O)c2ccc3c(c2)OCO3)cc1F,.,.,.,.,-6.0,.,.
Cc1cccn2cc(-c3ccc(NC(=O)c4ccc(Br)cc4)cc3)nc12,.,.,.,.,-19.0,.,.
Cc1ccccc1C(=O)N1CCC(C(=O)Nc2nccs2)CC1,0.5,-3.4,88.0*,0.9,-3.6,-4.1,-16.8
O=C(NCc1ccccn1)C(=O)Nc1ccc2c(c1)OCCO2,.,.,.,.,3.0,.,.
Nc1c(C(=O)Nc2nccs2)sc2nc(-c3cccs3)cc(C(F)(F)F)c12,-8.6,-2.4,-7.7,1.4,-24.2,2.1,.
CC1=C(N2CC2)C(=O)C(CO)=C(N2CC2)C1=O,.,0.5,97.7*,.,-20.1,-38.6,97.2*
CCN(CC)S(=O)(=O)c1ccc(N2CCOCC2)c(NC(=O)c2cc(-c3ccccn3)nc3ccccc23)c1,.,-0.4,66.5*,.,3.0,-2.5,23.8
CNC(=O)c1ccsc1NC(=O)c1ccc(C)cc1,.,.,.,.,-9.0,.,.
COc1cc(/C=C2\CCCc3c2nc2ccccc2c3C(=O)O)cc(OC)c1O,-0.3,-3.7,-15.1,1.2,-5.6,0.3,.
CC(C)(C)c1ccc(C(=O)Nc2ccc(CC(=O)O)cc2)o1,-3.7,-2.6,72.1*,-1.0,-2.6,5.8,75.2*
O=C(c1ccc2c3c(cccc13)CC2)C1CCCN(Cc2ccccn2)C1 (centres undefined),-2.8,-5.2,-12.7,2.5,9.5,-5.5,.
CO[C@@H](CNS(=O)(=O)c1ccc2c(c1)CCCC2)c1ccc(Cl)s1,.,.,.,.,-3.0,.,.
CCOc1ccccc1C1C2=C(COC2=O)Nc2cc3c(cc21)OCO3 (centres undefined),7.4,0.6,64.2*,-0.2,1.3,9.6,81.6*
COc1ccc2c(c1)sc1nc(-c3ccccc3)cn12,-21.4,-2.0,88.6*,-1.5,-7.0,16.7,88.8*
Cc1cc(C)n(CCN(C(=O)c2ccc([N+](=O)[O-])o2)c2nc3ccccc3s2)n1,.,.,.,.,30.0,.,.
SMILES,Rv3671c protease,FadD28 binding,PrP UTR inh,Mtb UGM inh,PriA SSB inh,PrPC surface inh,PrP UTR cherry
CN1CCC[C@H](C(=O)NCC#CCN2CCOCC2)C1,.,.,.,.,-8.0,.,.
O=S1(=O)CC(N2CCCCC2)C(N2CCCCC2)C1 (centres undefined),2.0,0.9,69.3*,-1.9,-0.6,0.7,-6.2
Cc1cc(C2=NNC(=NC3CC3)SC2)c(C)n1-c1ccccc1,.,-1.4,94.5*,.,7.3,5.0,94.3*
CCOc1ccc(C2=Nn3c(nnc3-c3ccccc3OC)SC2)cc1,-16.6,-1.1,68.6*,-0.2,13.0,18.1,88.5*
O=C(Nc1ccccn1)c1cc2ccccc2o1,-6.6,-0.9,58.7*,0.9,-11.0,-7.3,57.4*
O=C(NCCCO)C(=O)Nc1cccc(N2CCCS2(=O)=O)c1,.,.,.,.,-7.0,.,.
COc1ccc(-n2ncc3c(N4CCCCC4)ncnc32)cc1,1.7,-1.3,86.0*,-1.1,-8.2,.,78.5*
Cc1ccc2nc(SC(C)C(=O)N3CCCCC3)[nH]c2c1 (centres undefined),5.2,1.0,66.0*,-4.5,-5.0,8.7,4.6
O=C(OCCNC(=O)c1cc2ccccc2oc1=O)c1cccnc1,5.6,0.0,65.8*,-1.8,-12.8,-1.2,10.1
Cc1cc(NC(=O)Cc2cc(-c3ccc(F)cc3)on2)no1,.,.,.,.,-9.0,.,.
COc1ccc(S(=O)(=O)NCC(c2cccnc2)N2CCN(c3ccc(F)cc3)CC2)cc1C (centres undefined),.,-2.1,52.4*,.,16.5,0.3,-2.1
COc1ccc(C(=O)CC(=O)c2ccc(F)cc2)cc1,-6.1,-1.4,.,0.8,-7.6,-3.9,.
O=C(c1ccco1)c1ccc(CNS(=O)(=O)c2ccccc2Br)s1,.,.,.,.,-19.0,.,.
Cc1ccc(NC(=O)C(=O)NCc2ccc(C(=O)c3ccccc3)s2)cc1F,.,.,.,.,0.0,.,.
CCCS(=O)(=O)c1cnc(C2COc3ccccc3O2)nc1N (centres undefined),-7.1,0.4,85.7*,1.2,-1.6,-3.1,82.9*
O=C(C[n+]1ccccc1)N/N=C/c1c(F)cccc1Cl,-0.9,-2.0,58.6*,-0.4,.,2.5,-3.5
COc1ccc(C2=Nn3c(nnc3-c3ccccc3OC)SC2)cc1OC1CCOC1 (centres undefined),8.9,-2.1,80.8*,4.3,0.7,12.0,82.9*
CCCCOc1ccc(C(=O)Nc2ccc3c(c2)N(CCOC)CCC3)cc1,.,.,.,.,22.0,.,.
Cc1noc(C2CCN(C(=O)CCCc3ccccc3)CC2)n1,.,.,.,.,5.0,.,.
COc1cccc(NS(=O)(=O)c2ccccc2F)c1,.,.,.,.,-9.0,.,.
Cc1ccc(S(=O)(=O)NC2CCSC2=O)cc1C (centres undefined),2.4,-1.9,74.8*,-1.0,-13.0,5.6,-7.5
Nc1ccc(-c2ncc(-c3ccccc3)o2)cc1,-4.5,4.2,76.2*,-0.9,21.9,10.3,64.2*
CCOC(=O)c1c(NC(=O)CC2SC(=N)NC2=O)sc(C)c1C (centres undefined),.,.,.,.,-0.9,.,.
CC(=O)c1ccc(NC(=O)c2cn(-c3ccccc3)nc2-c2ccc(Cl)s2)cc1,.,.,.,.,-2.0,.,.
O=Cc1cn(Cc2cccc([N+](=O)[O-])c2)c2ccccc12,-6.9,-2.3,71.2*,-3.0,1.7,-7.8,15.8
COc1ccc(-n2c(Cc3cc(=O)[nH]c(=O)[nH]3)nnc2SCC(=O)NC2CCCC2)cc1,-1.7,0.1,61.2*,0.5,-6.0,3.1,-5.5
